BL2 CD40 inh: inhibitors of CD40-induced NF-kB signaling, primary screen, BL2 cells, luciferase reporter, single point; AID 1053188, 2014; actives 0.94% (n = 83,000); inhibition, % at 10 µM; CD40L-induced, 4 h;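 active = mean inhibition of at least 50% with a set share of replicates also reaching that level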;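 note: 0% = neutral control wells and 100% = IKK inhibitor VII at 50 µM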
* hit, by the source's call; [ ] = remark or other dose. The full list was thinned out, with hits kept by preference.

SMILES	BL2 CD40 inh
O=C(c1cnccn1)N1CC(=O)N2[C@@H](CO)[C@H](c3ccc(/C=C/c4ccccc4)cc3)[C@@H]2C1	-22[25 µM]
C[C@@H]1CN([C@H](C)CO)C(=O)Cc2cc(NS(=O)(=O)c3ccc(F)cc3)ccc2O[C@H]1CN(C)Cc1ccncc1	5[25 µM]
CC12CN3CC(C)(CN(C1)C3c1ccc3c(c1)OCO3)C2=O (stereo not drawn)	36*
C/C=C/c1ccc(C2[C@@H]3CN(S(=O)(=O)c4ccccc4C)C[C@H]2N3)cc1 (stereo partly drawn)	2
COc1ccccc1C#Cc1ccc([C@H]2[C@@H](C#N)N(C(=O)C3CCC3)[C@@H]2CO)cc1	-7[25 µM]
O=C(NC1CCCCC1)[C@H]1N[C@H]2c3ccc(-c4cccc(F)c4)c(=O)n3C[C@H]2[C@@H]1CO	-7[25 µM]
COc1ccccc1CNC(=O)C[C@H]1C[C@@H]2c3cc(NC(=O)Nc4ccccc4F)ccc3O[C@@H]2[C@@H](CO)O1	-2[25 µM]
Cc1cnc(NC(=O)COc2ccc3c(c2)CCC3)s1	5
c1ccc(CCc2nc(-c3ccccn3)no2)cc1	-80
Cc1ccccc1OCC(=O)Nc1ccc2c(c1)C(=O)c1ccccc1C2=O	-9
O=C(Nc1ccc2c(c1)[C@H]1C[C@H](CC(=O)N3CCOCC3)O[C@H](CO)[C@H]1O2)NC1CCCCC1	2
c1ccc(N2CCN(c3nc(NCc4ccco4)c4ccccc4n3)CC2)cc1	29
CCC(=O)N1[C@H](CN(C)C(=O)c2cccc(F)c2)[C@@H](c2ccccc2)[C@@H]1CO	-24
C[C@@H]1CN(C)C(=O)c2ccccc2O[C@@H]1CN(C)C(=O)OC(C)(C)C	10
Nc1ccc(C(=O)NNC(=O)C2COc3ccccc3O2)cc1[N+](=O)[O-] (stereo not drawn)	2
Cc1ccc(NC(=O)CNC(=O)c2cccc(C)c2)nc1	58*
COc1ccc(S(=O)(=O)N(C)C[C@@H]2Oc3ccc(NC(=O)Nc4ccc(C(F)(F)F)cc4)cc3C(=O)N([C@H](C)CO)C[C@@H]2C)cc1	38[25 µM]
O=C(c1ccccc1)c1ccc(C(=O)N2CCCC(C(F)(F)F)C2)cc1 (stereo not drawn)	-2
O=C1NC2c3c(Cl)sc(Cl)c3C(=O)C2O1 (stereo not drawn)	56*
C[C@@H]1CCCCO[C@@H](CN(C)CC2CCCCC2)[C@@H](C)CN([C@@H](C)CO)C(=O)c2cc(NC(=O)Nc3ccc(C(F)(F)F)cc3)ccc2O1	97*[25 µM]
C[C@H](CO)N1C[C@H](C)[C@H](CN(C)S(=O)(=O)c2ccc3c(c2)OCCCO3)OCc2cn(nn2)CCCC1=O	3[25 µM]
CN1c2ccc(-c3cccc(F)c3)cc2[C@@H]2[C@@H](CCN2C(=O)C2CC2)[C@@H]1CO	20
CC(=O)Nc1cccc2c1O[C@@H](CN(C)C(=O)OC(C)(C)C)[C@@H](C)CN(C)C2=O	-9
O=C(c1cc(-c2cccs2)on1)N1CCc2ccccc2C1	-18
O=C(NCC[C@@H]1CC[C@@H](NC(=O)C2CCCC2)[C@@H](CO)O1)c1cnccn1	-5
SMILES	BL2 CD40 inh
CCC(=O)N1[C@H](CO)[C@H](c2ccc(C#CC3CCCC3)cc2)[C@@H]1CNC(C)C	-2
CC(=O)N1[C@H](C(=O)NC2CCCCC2)[C@@H](CO)[C@@H]2Cn3c(cccc3=O)[C@@H]21	-3[25 µM]
COC(=O)c1ccc(CSc2cc(C)c3cc(C)cc(C)c3n2)o1	55*
O=C(C[C@H]1C[C@H]2c3cc(NC(=O)c4ccc5c(c4)OCO5)ccc3O[C@H]2[C@H](CO)O1)NC1CCCC1	-26
CC(C)(C)[S@](=O)N1Cc2cc(C(=O)NCCN3CCCCC3)nc(-c3cccc(-c4cccc(C#N)c4)c3)c2[C@@H]1CCO	6
CCCNC(=O)N1CC2(CCN(Cc3cccc(OC)c3)CC2)c2c(n(C)c3cc(OC)ccc23)[C@@H]1CO	8[25 µM]
COc1cc(NC(=O)c2ccc(-c3c(C)noc3C)c3ccoc23)cc(OC)c1OC	2
COC(C(=O)Nc1ccc(S(=O)(=O)N2CCCCC2)cc1)c1ccccc1 (stereo not drawn)	-2
COc1ccc2c3c([nH]c2c1)[C@@H](CO)N(CC1CC1)CC31CN(C(=O)NC2CCCC2)C1	-5[25 µM]
C[C@@H]1CN([C@H](C)CO)C(=O)CCCn2nncc2CO[C@@H]1CN(C)Cc1ccc(Cl)c(Cl)c1	18[25 µM]
c1ccc2c(-c3nc4ccccc4[nH]3)cccc2c1	-2
O=C(O)C[C@H]1C[C@@H]2c3cc(NS(=O)(=O)c4ccc(F)cc4)ccc3O[C@@H]2[C@@H](CO)O1	5[25 µM]
C[C@@H]1CN([C@@H](C)CO)C(=O)CCCn2cc(nn2)CO[C@@H]1CN(C)C(=O)Nc1cccc(Oc2ccccn2)c1	-1[25 µM]
COc1ccc(C(=O)Nc2ccc3[nH]ccc3c2)cc1	75*
C[C@H](CO)N1C[C@H](C)[C@H](CN(C)S(=O)(=O)c2ccc(Oc3ccccc3)cc2)OCc2cn(nn2)CCCC1=O	4
CCC(=O)N1CC(=O)N2[C@@H](CO)[C@H](c3ccc(-c4ccc(C#N)cc4)cc3)[C@@H]2C1	-6[25 µM]
N#C[C@H]1[C@@H](c2ccc(C#Cc3ccc(F)cc3)cc2)[C@H](CO)N1C(=O)C1CCC1	6[25 µM]
C[C@H](CO)N1C[C@H](C)[C@H](CN(C)C(=O)c2cc(Cl)cc(Cl)c2)OCc2ccccc2-c2c(n(C)c3ccccc23)C1=O	42[25 µM]
O=C1N[C@H](c2ccccc2)COCc2cn(nn2)CC[C@@H](Cc2ccc(C(F)(F)F)cc2)C(=O)N[C@H](c2ccccc2)COCc2cn(nn2)CC[C@H]1Cc1ccc(C(F)(F)F)cc1	-1
C[C@@H]1CN([C@H](C)CO)C(=O)CCCn2cc(nn2)CO[C@H]1CN(C)C(=O)Nc1ccc(N2CCN(C)CC2)cc1	-12
CN(C)CC(=O)Nc1ccc2c(c1)[C@@H]1C[C@H](CC(=O)N3CCCCC3)O[C@H](CO)[C@@H]1O2	2[25 µM]
COc1ccc(C#Cc2ccc3c(c2)O[C@H](CN(C)C(=O)CN2CCOCC2)[C@@H](C)CN([C@@H](C)CO)S3(=O)=O)cc1	7[25 µM]
CCCC(=O)O[C@]1(C(=O)COC(C)=O)CC[C@H]2[C@@H]3C[C@H](F)C4=CC(=O)C=C[C@]4(C)[C@@]3(F)[C@@H](O)C[C@@]21C	56*
C[C@@H]1CCCCO[C@@H](CN(C)Cc2ccc(Cl)c(Cl)c2)[C@H](C)CN([C@@H](C)CO)C(=O)c2cc(NS(=O)(=O)c3cccs3)ccc2O1	39[25 µM]
CCS(=O)(=O)N1CCC2(CC1)CN[C@@H](CO)c1c2c2ccc(OC)cc2n1C	-9[25 µM]
SMILES	BL2 CD40 inh
C[C@H](CO)N1C[C@H](C)[C@@H](CN(C)Cc2cccc(C(F)(F)F)c2)OCc2ccccc2-c2c(n(C)c3ccccc23)C1=O	73*[25 µM]
C[C@H]1CN([C@@H](C)CO)C(=O)c2c(c3ccccc3n2C)-c2ccccc2CO[C@@H]1CN(C)CC1CC1	-4
COC(=O)c1ccc(CSc2nnc3c(Cl)cc(Cl)cn23)o1	67*
COc1ccc(NC(=O)N2C[C@@H]3N[C@H](C2)[C@@H]3c2ccc(-c3ccc(OC)cc3)cc2)cc1	63*
NNC(=O)CCN1CCCCC1	6
O=C(Nc1ccc(C(F)(F)F)cc1)N1C[C@@H]2N[C@H](C1)C2c1ccc(-c2cccc(F)c2)cc1 (stereo partly drawn)	70*
COc1ccc(CN2CC3(CN(S(=O)(=O)c4ccc(C)cc4)C3)c3c([nH]c4cc(OC)ccc34)[C@H]2CO)cc1	55*[25 µM]
CC(C)NC(=O)N(C)C[C@@H]1Oc2ccc(N(C)C)cc2C(=O)N(C)C[C@@H]1C	-25
COc1ccc(NC(=O)N2C[C@@H]3N[C@H](C2)C3c2ccc(-c3cccc(OC)c3)cc2)cc1 (stereo partly drawn)	-25

Compound activity from PubChem.
